Screening data deposited in PubChem by National Center for Advancing Translational Sciences (NCATS).
KCNH2 3.1 inh = blocks the human KCNH2 3.1 channel isoform; U2OS KCNH2 3.1, thallium flux FluxOr; active compounds read low; activity change, % (tested at about 1.8 µM); actives 0.95% (n = 340,000);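 active means maximum activity change below -70%; inconclusive means maximum activity change from -70% to -50%; inactive means maximum activity change above -50%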;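 further: thallium influx rate constant from kinetic fluorescence after stimulation buffer; on the % scale 0 is the no-effect control and ±100 the full control effect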
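Virally transduced U2OS (3.1 isoform, 4 h infection in dark at RT) → overnight 37 C → FluxOr + Red40 in HBSS/HEPES, 45 min → stimulation buffer, 2 min kinetic read → rate constant vs DMSO controls.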
EPAC2 agonist = EPAC2 (human) agonism | Potency, µM (titrated, usually from 154 µM), inactives show at the top dose activation, usual class: activators | AID 720711 | actives 0.079% (n = 360,000) | EPAC2 activation, biochemical qHTS; response scale: 100% = 6.5 mM cAMP response; further: potency means the concentration at half of the fitted maximal effect; nearly all actives have a fitted effect of over 50% in size
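Exchange assay: 100 nM EPAC2 with 250 nM Rap1B-BODIPY-GDP and 50 uM GDP. Fluorescence (ex 480/em 540 nm) read every 5 min for 30 min at room temperature. Data normalized to 6.5 mM cAMP as agonist control.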
EPAC1 agonist = EPAC1 (human) agonism. EPAC1 agonist qHTS, biochemical assay; response scale: 100% = response to 6.5 mM cAMP. actives 0.073% (n = 360,000). Potency, µM (series often up to 154 µM), for inactives: top-dose activation, usual class: activators. O95398; further: potency means the concentration at half of the fitted maximal effect; nearly all actives have a fitted effect of over 60% in size
Target sequence (O95398 whole entry, looked up): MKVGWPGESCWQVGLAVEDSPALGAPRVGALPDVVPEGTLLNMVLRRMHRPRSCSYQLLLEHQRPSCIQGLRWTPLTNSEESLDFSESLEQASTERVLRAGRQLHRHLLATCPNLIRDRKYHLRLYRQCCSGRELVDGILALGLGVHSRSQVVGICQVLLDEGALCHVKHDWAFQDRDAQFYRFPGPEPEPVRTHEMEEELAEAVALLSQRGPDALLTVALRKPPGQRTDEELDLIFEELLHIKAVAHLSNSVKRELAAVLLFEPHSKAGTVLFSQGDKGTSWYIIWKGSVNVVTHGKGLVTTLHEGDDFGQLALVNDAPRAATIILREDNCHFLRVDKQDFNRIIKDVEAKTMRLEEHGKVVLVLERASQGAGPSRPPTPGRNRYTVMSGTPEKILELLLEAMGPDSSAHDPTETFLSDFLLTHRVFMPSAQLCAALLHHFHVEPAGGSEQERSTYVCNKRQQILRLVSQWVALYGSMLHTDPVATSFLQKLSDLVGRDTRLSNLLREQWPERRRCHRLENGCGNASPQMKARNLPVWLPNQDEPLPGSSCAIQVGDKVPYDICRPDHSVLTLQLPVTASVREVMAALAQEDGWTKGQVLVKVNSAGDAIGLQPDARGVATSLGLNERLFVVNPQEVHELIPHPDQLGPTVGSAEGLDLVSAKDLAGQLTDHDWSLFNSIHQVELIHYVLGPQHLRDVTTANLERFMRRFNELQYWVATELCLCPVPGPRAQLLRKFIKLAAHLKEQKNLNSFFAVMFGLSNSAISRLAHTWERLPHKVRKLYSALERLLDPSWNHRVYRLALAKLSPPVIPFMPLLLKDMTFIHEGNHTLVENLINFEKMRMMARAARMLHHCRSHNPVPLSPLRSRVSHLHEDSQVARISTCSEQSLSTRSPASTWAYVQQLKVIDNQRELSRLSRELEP
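Nucleotide exchange by EPAC1 (100 nM) on Rap1B–BODIPY-GDP (250 nM) in the presence of 50 uM GDP is tracked fluorescently at 480/540 nm over 30 min. Signals are normalized to a 6.5 mM cAMP control.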
EPAC1 antag = EPAC1 (human) antagonism | O95398 | EPAC1 GEF assay, Rap1b-BODIPY-GDP exchange fluorescence | Potency, µM (series often up to 115 µM), for the others: at the top dose activity change, negative = inhibition, hits mostly inhibitors | actives 0.14% (n = 360,000);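 further: potency means the concentration at half of the fitted maximal effect; plate controls were vehicle for no effect and positive control for full effect; nearly all actives have a fitted effect of over 50% in size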
EPAC2 antag = antagonists of human EPAC2 | actives 0.18% (n = 360,000) | AID 720708 | Potency, µM (titrated, usually from 114 µM), without a hit: top-dose activity, negative = inhibition, hits mostly inhibitors | EPAC2 GEF exchange of Rap1B-BODIPY-GDP, fluorescence; further: potency means the concentration at half of the fitted maximal effect; on the % scale 0 is the no-effect control and ±100 the full control effect; nearly all actives have a fitted effect of over 45% in size
KCNH2 WT inh = blocks the wildtype human KCNH2 potassium channel; Q12809; U2OS, BacMam KCNH2, thallium flux FluxOr; active compounds read low; activity change, % at 1.84 µM; actives 0.37% (n = 340,000); AID 720551;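 active means maximum activity change below -70%; inconclusive means maximum activity change between -70% and -50%; inactive means maximum activity change above -50%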; further: on the % scale 0 is the no-effect control and ±100 the full control effect
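U2OS cells transduced with wild-type KCNH2 virus are loaded with FluxOr dye for 45 min, and thallium flux is measured in kinetic reads before and after stimulation buffer. Rate constants are normalized to DMSO controls.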
* marks the source's active call; other numbers are inactive results; ? = inconclusive; . = no result shown. An excerpt weighted towards active compounds, which were near 1.4% of everything screened. Unless noted, the call rests on the fitted dose curve; in most records, active means well fitted curve in the direction sought with a large enough effect; inconclusive means small, poorly fitted or top-dose-only effect, or another doubt; inactive means no such curve, though single readings can be large; an effect the other way counts as inactive or inconclusive.

SMILES | KCNH2 3.1 inh | EPAC2 agonist | EPAC1 agonist | EPAC1 antag | EPAC2 antag | KCNH2 WT inh
Cc1nc(N)c(C#N)c(-c2ccccc2)c1C | -6 | 3% | 4% | -15% | 1% | -2
O=c1c2ccccc2ncn1-c1ccc([N+](=O)[O-])cc1Cl | -6 | 12% | 10% | -2% | 8% | -2
Cc1ccc(SC[C@H](Cc2ccccc2)N2CC[C@@H](C)CCC2=O)cc1 | -126* | 13% | 3% | -9% | -29% | -1
Cc1ccc(C(=O)N2CCN(c3ccc(NC(=S)NC(=O)Cc4ccccc4)cc3)CC2)cc1 | -48 | 0% | 12% | 1% | -3% | 5
CN(Cc1ccccc1F)c1cc2c(c3c1ccn3C)C1CCC2C1 (stereo not given) | . | -4% | -6% | -27% | -28% | .
Cc1ccc(S(=O)(=O)N2C[C@H]3C(=O)C[C@@H](c4cccc(Cl)c4)N(S(=O)(=O)c4ccc(C)cc4)[C@H]3C[C@H]2c2ccc(Cl)cc2)cc1 | -24 | 6% | -9% | -8% | 3% | -3
O=C(CSc1ccc(Cl)cc1)N1CCN(c2ccc([N+](=O)[O-])cc2Cl)CC1 | -88* | 2% | 10% | -20% | -4% | ?
Cc1nn(CCc2nn[nH]n2)c2nc(-c3ccc(C4CCCCC4)cc3)cc(C(F)(F)F)c12 | 1 | -23% | -15% | 79µM* | ? | -11
COc1cc(C=NNc2ccc(S(=O)(=O)Nc3ccccc3C(=O)O)cc2[N+](=O)[O-])ccc1O | 18 | -16% | -4% | 89µM* | ? | -8
Cc1ccc(S(=O)(=O)Nc2cc(-c3ccc(Cl)cc3)nn2C)cc1 | -174* | 0% | -1% | -12% | 2% | -18
COc1ccc(CCn2c(=N)c(C(=O)NC3CCCCC3)cc3c(=O)n4ccccc4nc32)cc1 | -87* | -67% | -4% | 20% | ? | ?
C=CCN1C(=O)/C(=C/C=C2/N(CC)c3ccc(S(=O)(=O)N(C)C)cc3N2CC)SC1=S | 20 | 100µM* | 100µM* | 10% | -1% | .
Cc1cc(C(=O)N2CCN(c3cc(Cl)ccc3C)CC2)on1 | -20 | 7% | -4% | 3% | -23% | -2
CC(=O)COc1ncn(-c2ccccc2)n1 | 6 | 13% | -5% | -1% | 30% | -6
CC(C)N(C(=O)Cn1c(SCC(=O)NCc2ccc3c(c2)OCO3)nc2ccccc21)C(C)C | 1 | 1% | -10% | -6% | -1% | -122*
O=[N+]([O-])c1cc(-c2ccccc2)cc([N+](=O)[O-])c1O | -2 | 0% | 1% | ? | 56µM* | -6
OC(CNCc1ccccn1)c1ccccc1 (stereo not given) | 12 | 7% | -9% | -6% | 2% | 2
CCCCCCc1cc2cc(S(=O)(=O)c3ccc(Cl)cc3)c(=O)oc2cc1O | -12 | -1% | 0% | 4% | -14% | -12
CCCCNc1c(-c2ccc(SC3CCCCC3)c(OC)c2)nc2ccc(C)cn12 | -72* | 1% | -17% | -7% | -12% | 8
O=C(Nc1cccnc1)c1ccc(COc2ccccc2Cl)o1 | -2 | 10% | 4% | -13% | -9% | -10
CC(C)CC(=O)NNC(=O)c1ccc(Cl)cc1 | 55 | 5% | 11% | -30% | 0% | -74*
COc1ccc(C(=O)N2CCC3(CC2)NCCc2[nH]cnc23)cc1 | -84* | 3% | 3% | -11% | 3% | .
